Test results taken from the supplement of paper PMC8285479.
Where a name gives a salt, the structure may show the parent alone. ± gives the standard deviation of the averaged measurements. In all, about 1,900 compounds were measured (“normalised cell viability (NPI; 0 = phenylarsine oxide control, 1 = DMSO control)”: median about 1, lowest 2% from about 0.039 on). For the sample, the lowest values were picked, then their nearest neighbours and some compounds at random.

Tested on: NCI-H1944
Assay: normalised cell viability (NPI; 0 = phenylarsine oxide control, 1 = DMSO control) (fraction of DMSO control); NCI-H1944 is a non-small cell lung cancer line; higher = more viable cells (less compound toxicity)
Settings: 6 days
[1] = glucocorticoid arm: hydrocortisone 2.75 uM co-treatment, compound 1 µM
[2] = glucocorticoid arm: hydrocortisone 2.75 uM co-treatment, compound 5 µM
[3] = glucocorticoid arm: hydrocortisone 2.75 uM pre-treated 2 days and continued, compound 1 µM
[4] = glucocorticoid arm: hydrocortisone 2.75 uM pre-treated 2 days and continued, compound 5 µM
[5] = glucocorticoid arm: vehicle, compound 1 µM
[6] = glucocorticoid arm: vehicle, compound 5 µM
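Further: CTB read-out in 384-well plates, triplicate wells, NPI normalised per plate against 1 µM phenylarsine oxide (0) and 0.1% DMSO (1) controls.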

Row | SMILES | normalised cell viability [1] | normalised cell viability [2] | normalised cell viability [3] | normalised cell viability [4] | normalised cell viability [5] | normalised cell viability [6]
1 | NCCC1CCCC(CCN)N1 (stereo unspecified) [MDL 26,630 trihydrochloride] | 0.9937 ± 0.0075 | 0.981 ± 0.021 | 0.9927 ± 0.0075 | 1.04 ± 0.11 | 0.9923 ± 0.0042 | 1 ± 0.011
2 | NC1(C(=O)O)CCCCC1 [1-Amino-1-cyclohexanecarboxylic acid hydrochloride] | 0.998 ± 0.011 | 0.9907 ± 0.0081 | 0.9927 ± 0.0049 | 0.991 ± 0.013 | 0.9913 ± 0.009 | 0.999 ± 0.011
3 | N#C/C(=C/c1ccc(O)c(O)c1)C(=O)N1CCc2ccccc21 [Tyrphostin AG 528] | 0.993 ± 0.0089 | 0.987 ± 0.032 | 1.02 ± 0.031 | 0.9767 ± 0.0095 | 1.003 ± 0.0058 | 1.02 ± 0.01
4 | NCCCCC(=O)O [5-Aminovaleric acid hydrochloride] | 0.9807 ± 0.0096 | 0.99533 ± 0.00058 | 0.9797 ± 0.0035 | 0.9945 ± 0.00071 | 0.992 ± 0.0066 | 0.9927 ± 0.0032
5 | NCCCCCC(=O)O [6-Aminohexanoic acid] | 0.9763 ± 0.0095 | 0.972 ± 0.022 | 1 ± 0.011 | 0.971 ± 0.041 | 0.99 ± 0.019 | 0.9787 ± 0.0067
6 | NCC(=O)CCC(=O)O [Aminolevulinic acid hydrochloride; Aminolevulinic acid] | 1.04 ± 0.021 | 0.0671 ± 0.0064 | 1.023 ± 0.0058 | 0.486 ± 0.037 | 1.001 ± 0.0081 | 0.00332 ± 0.0013
7 | [Cl-].[Li+] [Lithium Chloride] | 1.007 ± 0.0058 | 0.998 ± 0.013 | 1.01 ± 0.013 | 1.01 ± 0.018 | 1.01 | 1.002 ± 0.0072
8 | C[C@]12CC[C@@H]3c4ccc(O)cc4CC[C@H]3[C@@H]1C[C@@H](O)[C@@H]2O [Estriol] | 1.02 ± 0.011 | 1.01 ± 0.014 | 1.01 ± 0.01 | 1.02 ± 0.021 | 1.007 ± 0.0058 | 1.01 ± 0.011
9 | C[C@]12CC[C@@H]3c4ccc(O)cc4CC[C@H]3[C@@H]1CC[C@@H]2O [beta-Estradiol] | 0.9927 ± 0.005 | 0.954 ± 0.022 | 0.9937 ± 0.0055 | 0.962 ± 0.028 | 0.9753 ± 0.0031 | 0.9807 ± 0.0032
10 | CNC(=O)[C@H]1O[C@@H](n2cnc3c(NCc4ccc(N)cc4)ncnc32)[C@H](O)[C@@H]1O | 1.01 ± 0.012 | 0.9953 ± 0.0081 | 0.997 ± 0.003 | 1 | 0.9873 ± 0.0091 | 1.001 ± 0.0085
11 | C[C@@H](Oc1ccc(Oc2cnc3ccc(Cl)cc3n2)cc1)C(=O)O | 1.004 ± 0.0098 | 0.88 ± 0.023 | 0.858 ± 0.29 | 1.05 ± 0.015 | 1.027 ± 0.0058 | 0.522 ± 0.054
12 | CNCC[C@@H](Oc1ccc(C(F)(F)F)cc1)c1ccccc1 [R-(-)-Fluoxetine hydrochloride] | 0.999 ± 0.011 | 0.92 ± 0.014 | 1.013 ± 0.0058 | 1.02 ± 0.029 | 0.995 ± 0.0036 | 0.9947 ± 0.005
13 | N#Cc1ccc2[nH]c(O)c(-c3ccc(CN4CCOCC4)cn3)c2c1 | 1.11 ± 0.021 | 1.24 ± 0.021 | 1.053 ± 0.0058 | 1.11 ± 0.023 | 1.02 ± 0.011 | 1.05 ± 0.015
14 | CN1CC2c3ccccc3Oc3ccc(Cl)cc3C2C1 (stereo unspecified) [Asenapine] | 1.002 ± 0.0072 | 1.02 ± 0.024 | 1.01 ± 0.011 | 1.01 ± 0.028 | 0.995 ± 0.0087 | 1 ± 0.0092
15 | CN(C)CCC(c1ccc(Br)cc1)c1ccccn1 (racemic) [(±)-Brompheniramine maleate] | 1.001 ± 0.0081 | 1.03 ± 0.017 | 1.013 ± 0.0058 | 1.04 ± 0.014 | 1.013 ± 0.0058 | 1.02 ± 0.01
16 | CC(C)C[C@H](NP(=O)(O)O[C@H]1O[C@H](C)[C@@H](O)[C@H](O)[C@@H]1O)C(=O)N[C@@H](Cc1c[nH]c2ccccc12)C(=O)O [Phosphoramidon disodium] | 0.9937 ± 0.0061 | 1.01 ± 0.02 | 1.01 ± 0.016 | 0.999 ± 0.011 | 0.991 ± 0.0044 | 0.9847 ± 0.0081
